Results published in the supplement of paper PMC10849652.
Targets with a hit are over-represented here; the source holds about 8,800 in all. About 0.5% of all pairs of compound and target were hits. Unmarked numbers belong to inactive results.

Legend:
Experiment in all cases: log2 fold change, soluble protein after heating vs DMSO (PISA); higher = thermal stabilisation; K562 lysate, 10 uM; active = over 0.2 and 3.5 SD of the protein, either way, in both replicates (recomputed)
lapatinib = compound: CS(=O)(=O)CCNCc1ccc(-c2ccc3ncnc(Nc4ccc(OCc5cccc(F)c5)c(Cl)c4)c3c2)o1 [lapatinib]
How it was run: (§1)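 Log-two fold change in thermal stability relative to solvent controls is reported from duplicates. For each sample, crude K562 extract from dounce-homogenised pellets in PBS pH 7.4 with 1 mM MgCl2, at 1 mg/mL protein, was treated with 10 μM compound for 30 min. Aliquots heated for 3 min across 48°C-58°C were pooled, brought to 0.5% NP-40 at 4°C and cleared at 21,000xg for 90 min. The supernatant was quantified by TMTpro 16plex LC-MS/MS with channel sums equalised.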

pictilisib = compound: CS(=O)(=O)N1CCN(Cc2cc3nc(-c4cccc5[nH]ncc45)nc(N4CCOCC4)c3s2)CC1 [pictilisib]
How it was run: as §1

crizotinib = compound: C[C@@H](Oc1cc(-c2cnn(C3CCNCC3)c2)cnc1N)c1c(Cl)ccc(F)c1Cl [crizotinib]
How it was run: as §1

[1] = compound: C[C@H](C1=CC=C(C=C1)C(=O)NC2=C3C=CNC3=NC=C2)N
How it was run: as §1

duvelisib = compound: C[C@H](Nc1ncnc2nc[nH]c12)c1cc2cccc(Cl)c2c(=O)n1-c1ccccc1 [duvelisib]
How it was run: as §1

gandotinib = compound: Cc1cc(Nc2cc(CN3CCOCC3)c3nc(C)c(Cc4ccc(Cl)cc4F)n3n2)n[nH]1 [gandotinib]
How it was run: as §1

tozasertib = compound: Cc1cc(Nc2cc(N3CCN(C)CC3)nc(Sc3ccc(NC(=O)C4CC4)cc3)n2)n[nH]1 [tozasertib]
How it was run: as §1

doramapimod = compound: Cc1ccc(-n2nc(C(C)(C)C)cc2NC(=O)Nc2ccc(OCCN3CCOCC3)c3ccccc23)cc1 [doramapimod]
How it was run: as §1

bafetinib = compound: Cc1ccc(NC(=O)c2ccc(CN3CC[C@H](N(C)C)C3)c(C(F)(F)F)c2)cc1Nc1nccc(-c2cncnc2)n1 [bafetinib]
How it was run: as §1

[2] = compound: Cc1cccc(CC(=O)N2CCc3c2ccc(-c2cn(C)c4ncnc(N)c24)c3F)n1
How it was run: as §1

nilotinib = compound: Cc1cn(-c2cc(NC(=O)c3ccc(C)c(Nc4nccc(-c5cccnc5)n4)c3)cc(C(F)(F)F)c2)cn1 [nilotinib]
How it was run: as §1

[3] = compound: Cc1nc(Nc2n[nH]c3c2CN(C(=O)N[C@H](CN(C)C)c2ccccc2)C3(C)C)c2sccc2n1
How it was run: as §1

dasatinib = compound: Cc1nc(Nc2ncc(C(=O)Nc3c(C)cccc3Cl)s2)cc(N2CCN(CCO)CC2)n1 [dasatinib]
How it was run: as §1

[4] = compound: Cc1ncc(-c2ccnc(Nc3ccc(S(C)(=O)=O)cc3)n2)n1C(C)C
How it was run: as §1

[5] = compound: Cn1cc(-c2ccc3c(c2)CCN3C(=O)Cc2cccc(C(F)(F)F)c2)c2c(N)ncnc21
How it was run: as §1

quisinostat = compound: Cn1cc(CNCC2CCN(c3ncc(C(=O)NO)cn3)CC2)c2ccccc21 [quisinostat]
How it was run: as §1

tipifarnib = compound: Cn1cncc1[C@@](N)(c1ccc(Cl)cc1)c1ccc2c(c1)c(-c1cccc(Cl)c1)cc(=O)n2C [tipifarnib]
How it was run: as §1

[6] = compound: NC(=O)Nc1cc(-c2cccc(F)c2)sc1C(=O)N[C@H]1CCCNC1
How it was run: as §1

[7] = compound: NC(=O)c1cnc(N[C@@H]2CCCC[C@@H]2N)nc1Nc1cccc(-n2nccn2)c1
How it was run: as §1

[8] = compound: NC1(c2ccc(-c3nc4ccn5c(=O)[nH]nc5c4cc3-c3ccccc3)cc2)CCC1
How it was run: as §1

UniProt Q9BUF5, sequence (Q9BUF5 whole entry, looked up): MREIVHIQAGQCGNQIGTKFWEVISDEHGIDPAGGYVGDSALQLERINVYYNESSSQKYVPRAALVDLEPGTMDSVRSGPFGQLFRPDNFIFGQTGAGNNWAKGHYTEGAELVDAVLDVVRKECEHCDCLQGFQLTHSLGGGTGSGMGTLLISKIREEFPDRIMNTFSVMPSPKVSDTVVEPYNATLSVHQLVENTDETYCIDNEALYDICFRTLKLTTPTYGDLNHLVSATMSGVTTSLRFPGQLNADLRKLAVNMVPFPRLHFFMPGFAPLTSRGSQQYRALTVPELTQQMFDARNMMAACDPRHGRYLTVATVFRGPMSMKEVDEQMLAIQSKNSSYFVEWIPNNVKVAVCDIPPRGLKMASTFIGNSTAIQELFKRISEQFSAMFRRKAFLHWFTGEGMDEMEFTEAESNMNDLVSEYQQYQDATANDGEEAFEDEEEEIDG
UniProt P21580, sequence (P21580 whole entry, looked up): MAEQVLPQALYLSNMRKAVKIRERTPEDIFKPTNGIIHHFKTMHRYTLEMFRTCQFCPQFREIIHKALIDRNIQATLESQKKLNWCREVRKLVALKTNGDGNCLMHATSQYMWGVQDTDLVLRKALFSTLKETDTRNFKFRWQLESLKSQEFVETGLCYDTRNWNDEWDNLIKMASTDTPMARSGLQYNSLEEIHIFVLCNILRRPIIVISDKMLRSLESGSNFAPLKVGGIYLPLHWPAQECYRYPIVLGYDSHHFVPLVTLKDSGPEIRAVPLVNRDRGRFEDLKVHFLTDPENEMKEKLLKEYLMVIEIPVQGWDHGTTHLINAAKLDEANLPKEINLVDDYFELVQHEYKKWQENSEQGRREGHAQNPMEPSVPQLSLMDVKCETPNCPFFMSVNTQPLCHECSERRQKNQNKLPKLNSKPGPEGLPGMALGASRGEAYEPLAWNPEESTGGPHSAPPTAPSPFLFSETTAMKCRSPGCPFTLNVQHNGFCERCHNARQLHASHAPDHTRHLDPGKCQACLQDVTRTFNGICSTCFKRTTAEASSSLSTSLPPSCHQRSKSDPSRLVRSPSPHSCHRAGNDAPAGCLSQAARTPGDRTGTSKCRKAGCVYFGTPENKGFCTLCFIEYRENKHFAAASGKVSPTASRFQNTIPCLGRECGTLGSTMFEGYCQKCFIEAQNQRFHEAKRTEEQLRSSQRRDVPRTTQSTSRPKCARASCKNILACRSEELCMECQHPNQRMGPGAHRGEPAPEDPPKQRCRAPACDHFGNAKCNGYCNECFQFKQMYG
UniProt Q9UKI8, sequence (Q9UKI8 whole entry, looked up): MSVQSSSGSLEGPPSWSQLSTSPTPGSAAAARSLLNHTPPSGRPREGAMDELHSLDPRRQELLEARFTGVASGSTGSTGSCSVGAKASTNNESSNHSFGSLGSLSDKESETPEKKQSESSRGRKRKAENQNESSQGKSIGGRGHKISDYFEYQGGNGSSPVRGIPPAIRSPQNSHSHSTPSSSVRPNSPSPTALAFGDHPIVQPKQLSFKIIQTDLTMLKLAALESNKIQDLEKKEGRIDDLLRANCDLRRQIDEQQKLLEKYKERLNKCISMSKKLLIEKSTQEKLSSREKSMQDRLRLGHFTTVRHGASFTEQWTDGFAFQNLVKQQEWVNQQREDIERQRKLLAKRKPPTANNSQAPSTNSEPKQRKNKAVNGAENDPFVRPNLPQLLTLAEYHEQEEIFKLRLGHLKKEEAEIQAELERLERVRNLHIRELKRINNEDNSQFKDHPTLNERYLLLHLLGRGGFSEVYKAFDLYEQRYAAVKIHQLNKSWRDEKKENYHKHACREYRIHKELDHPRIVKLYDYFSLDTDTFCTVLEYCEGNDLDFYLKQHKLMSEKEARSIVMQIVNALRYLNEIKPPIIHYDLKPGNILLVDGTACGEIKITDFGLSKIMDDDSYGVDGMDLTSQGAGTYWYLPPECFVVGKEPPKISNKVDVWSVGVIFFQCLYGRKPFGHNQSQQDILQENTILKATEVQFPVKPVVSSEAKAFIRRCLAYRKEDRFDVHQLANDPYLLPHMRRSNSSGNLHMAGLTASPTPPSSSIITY
UniProt Q12800, sequence (Q12800 whole entry, looked up): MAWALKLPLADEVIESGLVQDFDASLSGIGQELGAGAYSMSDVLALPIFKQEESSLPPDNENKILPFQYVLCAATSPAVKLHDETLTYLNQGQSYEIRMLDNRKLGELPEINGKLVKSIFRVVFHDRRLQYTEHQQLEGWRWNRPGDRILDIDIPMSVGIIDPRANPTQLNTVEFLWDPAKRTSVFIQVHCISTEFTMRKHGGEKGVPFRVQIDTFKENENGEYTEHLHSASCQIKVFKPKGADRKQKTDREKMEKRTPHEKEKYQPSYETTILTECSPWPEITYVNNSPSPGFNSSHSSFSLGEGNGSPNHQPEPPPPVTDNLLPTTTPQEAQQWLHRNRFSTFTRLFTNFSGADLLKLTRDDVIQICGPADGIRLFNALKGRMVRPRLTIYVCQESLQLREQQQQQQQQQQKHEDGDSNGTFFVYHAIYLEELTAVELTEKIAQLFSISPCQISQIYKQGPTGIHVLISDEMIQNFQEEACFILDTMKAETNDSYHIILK
UniProt Q99081, sequence (Q99081 whole entry, looked up): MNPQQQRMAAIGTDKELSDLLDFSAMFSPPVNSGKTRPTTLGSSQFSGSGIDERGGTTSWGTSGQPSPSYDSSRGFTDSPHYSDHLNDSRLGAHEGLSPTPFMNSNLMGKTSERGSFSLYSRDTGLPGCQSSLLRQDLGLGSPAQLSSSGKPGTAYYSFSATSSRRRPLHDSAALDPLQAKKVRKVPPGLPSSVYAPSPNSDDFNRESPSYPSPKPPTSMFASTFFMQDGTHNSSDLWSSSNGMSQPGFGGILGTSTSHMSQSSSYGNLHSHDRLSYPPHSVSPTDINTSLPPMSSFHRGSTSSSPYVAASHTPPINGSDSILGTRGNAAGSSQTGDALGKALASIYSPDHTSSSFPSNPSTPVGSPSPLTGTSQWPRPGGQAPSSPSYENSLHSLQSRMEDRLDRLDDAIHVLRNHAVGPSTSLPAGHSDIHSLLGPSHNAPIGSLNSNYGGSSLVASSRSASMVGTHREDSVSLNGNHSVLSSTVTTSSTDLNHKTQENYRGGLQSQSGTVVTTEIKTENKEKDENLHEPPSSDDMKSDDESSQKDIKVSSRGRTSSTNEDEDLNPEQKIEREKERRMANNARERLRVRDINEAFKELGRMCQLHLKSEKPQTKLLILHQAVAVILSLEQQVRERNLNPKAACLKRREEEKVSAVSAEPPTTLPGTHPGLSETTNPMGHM
UniProt O94842, sequence (O94842 whole entry, looked up): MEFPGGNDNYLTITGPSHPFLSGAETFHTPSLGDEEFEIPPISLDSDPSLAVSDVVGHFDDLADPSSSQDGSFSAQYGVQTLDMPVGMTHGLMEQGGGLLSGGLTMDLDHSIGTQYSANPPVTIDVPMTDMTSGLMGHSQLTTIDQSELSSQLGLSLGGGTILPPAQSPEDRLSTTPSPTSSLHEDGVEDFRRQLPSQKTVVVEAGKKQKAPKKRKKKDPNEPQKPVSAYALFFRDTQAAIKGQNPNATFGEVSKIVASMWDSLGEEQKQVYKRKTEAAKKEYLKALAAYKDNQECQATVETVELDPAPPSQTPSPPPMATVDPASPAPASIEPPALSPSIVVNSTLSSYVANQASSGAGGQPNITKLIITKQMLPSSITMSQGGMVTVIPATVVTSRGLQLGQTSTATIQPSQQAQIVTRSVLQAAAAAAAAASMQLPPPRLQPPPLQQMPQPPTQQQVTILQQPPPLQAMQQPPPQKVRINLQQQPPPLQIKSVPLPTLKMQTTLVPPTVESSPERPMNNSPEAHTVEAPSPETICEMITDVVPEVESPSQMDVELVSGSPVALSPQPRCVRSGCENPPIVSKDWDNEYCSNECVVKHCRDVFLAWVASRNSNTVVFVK
UniProt Q14139, sequence (Q14139 whole entry, looked up): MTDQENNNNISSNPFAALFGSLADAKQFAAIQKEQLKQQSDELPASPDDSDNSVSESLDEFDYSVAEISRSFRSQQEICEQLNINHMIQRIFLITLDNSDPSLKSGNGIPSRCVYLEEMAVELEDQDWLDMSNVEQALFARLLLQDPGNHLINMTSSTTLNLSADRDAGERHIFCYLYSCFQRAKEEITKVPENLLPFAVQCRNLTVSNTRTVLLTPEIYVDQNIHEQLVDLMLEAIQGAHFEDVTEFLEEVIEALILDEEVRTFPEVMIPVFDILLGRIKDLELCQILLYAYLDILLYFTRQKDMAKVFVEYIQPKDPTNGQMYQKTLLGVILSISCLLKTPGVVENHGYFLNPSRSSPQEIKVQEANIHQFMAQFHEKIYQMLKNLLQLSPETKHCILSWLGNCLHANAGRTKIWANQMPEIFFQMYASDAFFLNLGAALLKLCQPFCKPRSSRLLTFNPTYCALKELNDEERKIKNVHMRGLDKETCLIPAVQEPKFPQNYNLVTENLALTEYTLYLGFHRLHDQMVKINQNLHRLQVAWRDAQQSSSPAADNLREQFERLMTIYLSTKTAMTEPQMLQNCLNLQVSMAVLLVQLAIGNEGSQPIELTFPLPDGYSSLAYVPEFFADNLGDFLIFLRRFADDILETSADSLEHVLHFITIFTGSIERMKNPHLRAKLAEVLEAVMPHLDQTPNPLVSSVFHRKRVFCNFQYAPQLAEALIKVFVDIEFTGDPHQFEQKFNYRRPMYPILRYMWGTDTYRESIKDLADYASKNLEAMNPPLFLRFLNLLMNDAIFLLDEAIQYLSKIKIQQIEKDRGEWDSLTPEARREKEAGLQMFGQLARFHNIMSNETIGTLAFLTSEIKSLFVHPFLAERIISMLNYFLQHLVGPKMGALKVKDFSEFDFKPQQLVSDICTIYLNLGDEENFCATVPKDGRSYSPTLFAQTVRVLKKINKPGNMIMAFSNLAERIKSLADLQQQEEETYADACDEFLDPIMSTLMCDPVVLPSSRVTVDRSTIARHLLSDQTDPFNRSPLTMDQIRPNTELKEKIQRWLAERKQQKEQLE
UniProt O75865, sequence (O75865 whole entry, looked up): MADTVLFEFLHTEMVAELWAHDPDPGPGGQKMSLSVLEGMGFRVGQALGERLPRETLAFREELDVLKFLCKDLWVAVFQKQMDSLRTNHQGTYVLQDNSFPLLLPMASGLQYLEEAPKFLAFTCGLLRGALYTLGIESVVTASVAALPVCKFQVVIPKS

Row | Target | log2 fold change (lapatinib) | log2 fold change (pictilisib) | log2 fold change (crizotinib) | log2 fold change [1] | log2 fold change (duvelisib) | log2 fold change (gandotinib) | log2 fold change (tozasertib) | log2 fold change (doramapimod) | log2 fold change (bafetinib) | log2 fold change [2] | log2 fold change (nilotinib) | log2 fold change [3] | log2 fold change (dasatinib) | log2 fold change [4] | log2 fold change [5] | log2 fold change (quisinostat) | log2 fold change (tipifarnib) | log2 fold change [6] | log2 fold change [7] | log2 fold change [8]
1 | TOPBP1 (UniProt Q92547) | 0.095 | -0.037 | 0.023 | 0.206 | -0.03 | -0.048 | -0.066 | 0.056 | -0.076 | -0.017 | 0.013 | -0.056 | 0.003 | 0.006 | 0.02 | -0.018 | 0.049 | -0.002 | 0.039 | -0.007
2 | TNFAIP3 (UniProt P21580) | -0.032 | 0.052 | -0.013 | 0.032 | 0.038 | -0.075 | 0.744 | 0.084 | -0.02 | -0.023 | 0.038 | -0.01 | -0.002 | -0.04 | 0.033 | 0.008 | -0.068 | 0.025 | 0.01 | 0.003
3 | TRAPPC6A isoform 2 (UniProt O75865) | 0.02 | 0.015 | 0.001 | -0.146 | -0.006 | 0.14 | -0.039 | -0.01 | 0.017 | 0.05 | 0.015 | -0.09 | -0.026 | 0.02 | -0.058 | 0.006 | 0.048 | -0.048 | -0.008 | 0.076
4 | TTC4 (UniProt O95801) | 0.006 | 0.025 | -0.073 | -0.059 | -0.001 | 0.035 | 0.009 | 0.014 | -0.001 | 0.026 | -0.04 | -0.034 | 0.025 | -0.018 | 0.012 | -0.07 | -0.01 | 0.025 | 0.023 | -0.018
5 | UBTF (UniProt P17480) | -0.013 | -0.024 | -0.037 | 0.071 | -0.015 | -0.103 | 0.004 | -0.008 | -0.039 | -0.011 | 0.001 | 0.031 | -0.021 | -0.039 | 0.004 | 0 | 0.015 | 0.044 | -0.01 | -0.042
6 | TUBB6 (UniProt Q9BUF5) | -0.038 | -0.015 | -0.056 | 0.003 | 0.009 | -0.009 | -0.02 | -0.047 | -0.023 | -0.018 | -0.002 | -0.023 | -0.031 | 0.006 | -0.006 | -0.028 | 0.021 | 0.022 | -0.001 | 0.004
7 | TESC (UniProt Q96BS2) | -0.03 | -0.122 | 0 | -0.095 | 0.026 | -0.066 | 0.026 | 0.073 | 0.048 | 0.037 | 0.031 | -0.025 | 0.053 | 0.05 | 0.02 | 0.012 | 0.012 | -0.036 | -0.035 | 0.049
8 | TFCP2 (UniProt Q12800) | 0.043 | 0.083 | -0.093 | 0 | -0.016 | 0.098 | 0.021 | 0.168 | -0.075 | 0.004 | 0.042 | 0.023 | -0.015 | 0.023 | 0.02 | -0.072 | -0.022 | 0.066 | 0.066 | -0.059
9 | TCF12 isoform 3 (UniProt Q99081) | -0.047 | 0.055 | 0.034 | -0.038 | 0.025 | 0.056 | 0.023 | -0.011 | -0.11 | -0.001 | -0.031 | 0.016 | 0 | 0.052 | -0.022 | 0.02 | -0.022 | -0.011 | -0.032 | -0.043
10 | UBE4A isoform 2 (UniProt Q14139) | -0.019 | -0.007 | -0.059 | -0.009 | 0.016 | -0.15 | 0 | 0.004 | -0.054 | 0.043 | 0.023 | -0.009 | -0.075 | -0.022 | 0.026 | -0.018 | -0.003 | 0.054 | 0.002 | 0.017
11 | UGDH (UniProt O60701) | 0.009 | -0.021 | -0.015 | 0.037 | -0.063 | -0.067 | -0.073 | -0.053 | -0.019 | -0.022 | 0.008 | -0.012 | 0.217 (active) | 0.009 | -0.034 | 0.019 | 0.007 | 0.039 | -0.01 | 0.006
12 | TOX4 (UniProt O94842) | 0.058 | 0.025 | -0.068 | -0.259 (active) | 0.06 | 0.231 (active) | -0.094 | 0.041 | -0.043 | 0.189 | -0.056 | -0.019 | 0.001 | 0.073 | 0.009 | -0.018 | -0.02 | -0.017 | 0.017 | 0.034
13 | TLK1 isoform 2 (UniProt Q9UKI8) | -0.047 | 0.135 | -0.061 | -0.032 | -0.048 | 0.456 (active) | 0.014 | 0.011 | -0.014 | 0.022 | -0.044 | 0.414 (active) | -0.005 | 0.188 | -0.036 | -0.23 | 0.023 | 0.133 | 0.035 | -0.021
14 | TRIM25 (UniProt Q14258) | 0.009 | -0.031 | 0.1 | 0.031 | -0.021 | 0 | 0.03 | -0.036 | -0.012 | -0.038 | 0.014 | 0.027 | -0.003 | -0.001 | -0.002 | 0.002 | -0.001 | -0.001 | -0.019 | 0.023
15 | TRADD (UniProt Q15628) | -0.015 | -0.011 | -0.003 | -0.022 | -0.081 | -0.03 | -0.011 | -0.022 | -0.034 | 0.035 | 0.009 | -0.02 | 0.065 | -0.013 | -0.002 | -0.018 | 0.053 | 0.044 | 0.01 | 0.041
16 | TTMP isoform 3 (UniProt Q5BVD1) | -0.1 | 0.013 | -0.241 | -0.618 (active) | 0.138 | 0.384 | -0.022 | 0.137 | -0.197 | 0.47 | 0.118 | -0.023 | -0.079 | -0.022 | -0.046 | -0.475 | -0.089 | 0.048 | 0.116 | -0.113
